About 7,900 targets were measured; listed, in parts, are those with a hit and a random draw of the rest. About 0.6% of all pairs of compound and target were hits.
compound: Cc1ncc(-c2ccnc(Nc3ccc(S(C)(=O)=O)cc3)n2)n1C(C)C; test: log2 fold change, soluble protein after heating vs DMSO (PISA); higher = thermal stabilisation; K562 cells, 10 uM, 30 min; active = over 0.2 and 3.5 SD of the protein, either way, in both replicates (recomputed)
Outline: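 Soluble protein was defined as the supernatant after 21,000xg for 90 min. It came from K562 cells at 2×10^6 cells/mL given 10 μM compound for 30 min, heated in aliquots for 3 min across 48°C-58°C, pooled, and extracted in PBS with 0.5% NP-40 at 4°C, and was quantified by TMTpro 16plex LC-MS/MS with equalised channel sums. Thermal stability against control samples, from duplicates, is reported as log2 fold change.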

Chain of UniProt Q8N3P4 (Q8N3P4 whole entry, looked up): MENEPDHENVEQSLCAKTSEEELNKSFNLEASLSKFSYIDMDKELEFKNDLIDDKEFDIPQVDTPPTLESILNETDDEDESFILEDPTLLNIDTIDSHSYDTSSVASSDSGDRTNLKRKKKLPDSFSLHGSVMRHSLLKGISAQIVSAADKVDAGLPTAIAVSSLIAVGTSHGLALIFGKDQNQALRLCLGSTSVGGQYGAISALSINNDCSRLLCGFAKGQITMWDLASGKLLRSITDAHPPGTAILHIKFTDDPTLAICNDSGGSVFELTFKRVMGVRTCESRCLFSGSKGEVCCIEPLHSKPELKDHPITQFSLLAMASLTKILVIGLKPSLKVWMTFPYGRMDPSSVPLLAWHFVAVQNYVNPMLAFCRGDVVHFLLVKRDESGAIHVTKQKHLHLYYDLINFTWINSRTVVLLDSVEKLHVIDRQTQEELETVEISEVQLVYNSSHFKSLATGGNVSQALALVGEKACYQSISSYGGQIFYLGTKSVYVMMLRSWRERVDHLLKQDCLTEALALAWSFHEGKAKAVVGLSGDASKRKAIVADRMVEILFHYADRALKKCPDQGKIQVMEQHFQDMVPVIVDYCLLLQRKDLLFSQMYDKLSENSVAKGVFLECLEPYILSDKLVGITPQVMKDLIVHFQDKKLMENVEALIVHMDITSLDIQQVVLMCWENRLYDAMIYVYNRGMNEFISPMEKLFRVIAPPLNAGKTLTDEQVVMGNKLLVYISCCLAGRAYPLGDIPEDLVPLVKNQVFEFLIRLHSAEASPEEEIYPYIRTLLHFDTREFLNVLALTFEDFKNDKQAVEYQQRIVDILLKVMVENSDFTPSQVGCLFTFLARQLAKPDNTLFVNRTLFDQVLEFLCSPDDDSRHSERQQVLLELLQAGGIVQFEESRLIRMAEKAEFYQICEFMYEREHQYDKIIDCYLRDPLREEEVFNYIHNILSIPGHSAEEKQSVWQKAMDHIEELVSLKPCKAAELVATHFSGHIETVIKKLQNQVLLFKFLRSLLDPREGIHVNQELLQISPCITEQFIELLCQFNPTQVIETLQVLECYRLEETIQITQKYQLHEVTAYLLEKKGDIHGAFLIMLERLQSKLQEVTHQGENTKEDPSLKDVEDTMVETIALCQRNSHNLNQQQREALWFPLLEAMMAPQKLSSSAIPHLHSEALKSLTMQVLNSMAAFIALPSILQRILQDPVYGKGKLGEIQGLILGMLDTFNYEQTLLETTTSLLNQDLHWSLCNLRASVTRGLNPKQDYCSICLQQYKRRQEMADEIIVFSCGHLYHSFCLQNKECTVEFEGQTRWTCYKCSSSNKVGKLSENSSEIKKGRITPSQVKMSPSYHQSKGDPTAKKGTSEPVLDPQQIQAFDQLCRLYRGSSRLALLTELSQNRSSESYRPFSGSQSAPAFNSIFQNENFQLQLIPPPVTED
Chain of UniProt Q7L0Y3 (Q7L0Y3 whole entry, looked up): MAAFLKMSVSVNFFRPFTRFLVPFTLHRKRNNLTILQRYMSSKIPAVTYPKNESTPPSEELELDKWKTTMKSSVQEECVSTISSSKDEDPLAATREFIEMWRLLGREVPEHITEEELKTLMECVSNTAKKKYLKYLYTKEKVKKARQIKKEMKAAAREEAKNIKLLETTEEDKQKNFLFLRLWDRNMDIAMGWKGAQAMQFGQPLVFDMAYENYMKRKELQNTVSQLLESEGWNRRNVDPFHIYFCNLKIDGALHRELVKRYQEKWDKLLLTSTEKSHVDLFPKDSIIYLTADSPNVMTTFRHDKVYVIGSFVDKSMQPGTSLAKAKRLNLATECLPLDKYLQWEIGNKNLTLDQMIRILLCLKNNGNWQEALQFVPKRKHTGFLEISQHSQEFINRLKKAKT
Chain of UniProt P68366 (P68366 whole entry, looked up): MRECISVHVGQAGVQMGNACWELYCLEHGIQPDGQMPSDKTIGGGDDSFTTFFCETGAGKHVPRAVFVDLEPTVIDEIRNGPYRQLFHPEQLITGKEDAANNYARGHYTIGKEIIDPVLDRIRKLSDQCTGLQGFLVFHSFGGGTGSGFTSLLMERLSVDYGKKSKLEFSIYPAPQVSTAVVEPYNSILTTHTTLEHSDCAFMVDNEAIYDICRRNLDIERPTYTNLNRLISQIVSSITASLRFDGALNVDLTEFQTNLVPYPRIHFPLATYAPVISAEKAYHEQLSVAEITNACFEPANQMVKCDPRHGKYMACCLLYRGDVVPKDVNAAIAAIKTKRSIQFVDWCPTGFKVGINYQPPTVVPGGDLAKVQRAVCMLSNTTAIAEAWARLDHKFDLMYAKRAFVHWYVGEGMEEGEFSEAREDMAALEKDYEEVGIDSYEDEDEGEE
Chain of UniProt Q7Z6J8 (Q7Z6J8 whole entry, looked up): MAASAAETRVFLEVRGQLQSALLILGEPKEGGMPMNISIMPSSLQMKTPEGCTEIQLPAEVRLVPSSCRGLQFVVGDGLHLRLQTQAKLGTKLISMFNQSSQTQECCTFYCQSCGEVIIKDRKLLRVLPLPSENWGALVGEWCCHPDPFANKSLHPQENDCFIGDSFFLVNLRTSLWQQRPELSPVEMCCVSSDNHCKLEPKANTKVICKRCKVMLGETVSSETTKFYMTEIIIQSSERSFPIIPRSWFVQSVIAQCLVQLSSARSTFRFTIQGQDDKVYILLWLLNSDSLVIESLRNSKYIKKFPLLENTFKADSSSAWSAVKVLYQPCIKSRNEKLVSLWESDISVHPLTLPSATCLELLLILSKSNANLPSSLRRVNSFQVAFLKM
Chain of UniProt Q9BXJ8 (Q9BXJ8 whole entry, looked up): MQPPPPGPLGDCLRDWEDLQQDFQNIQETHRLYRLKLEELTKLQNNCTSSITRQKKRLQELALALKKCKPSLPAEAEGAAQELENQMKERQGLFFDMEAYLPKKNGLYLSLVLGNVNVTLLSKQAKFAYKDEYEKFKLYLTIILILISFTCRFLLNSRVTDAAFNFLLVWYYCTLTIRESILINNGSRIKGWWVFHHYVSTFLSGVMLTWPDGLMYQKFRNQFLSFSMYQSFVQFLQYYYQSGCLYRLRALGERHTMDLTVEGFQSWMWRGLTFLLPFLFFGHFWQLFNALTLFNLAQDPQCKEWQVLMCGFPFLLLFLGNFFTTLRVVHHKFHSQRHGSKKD
Chain of UniProt P51809 (P51809 whole entry, looked up): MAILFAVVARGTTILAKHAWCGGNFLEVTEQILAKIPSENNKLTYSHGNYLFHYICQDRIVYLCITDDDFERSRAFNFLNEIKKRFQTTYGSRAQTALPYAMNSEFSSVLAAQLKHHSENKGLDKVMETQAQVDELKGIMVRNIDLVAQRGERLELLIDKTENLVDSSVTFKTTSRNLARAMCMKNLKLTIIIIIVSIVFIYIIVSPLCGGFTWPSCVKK
Chain of UniProt Q14157 (Q14157 whole entry, looked up): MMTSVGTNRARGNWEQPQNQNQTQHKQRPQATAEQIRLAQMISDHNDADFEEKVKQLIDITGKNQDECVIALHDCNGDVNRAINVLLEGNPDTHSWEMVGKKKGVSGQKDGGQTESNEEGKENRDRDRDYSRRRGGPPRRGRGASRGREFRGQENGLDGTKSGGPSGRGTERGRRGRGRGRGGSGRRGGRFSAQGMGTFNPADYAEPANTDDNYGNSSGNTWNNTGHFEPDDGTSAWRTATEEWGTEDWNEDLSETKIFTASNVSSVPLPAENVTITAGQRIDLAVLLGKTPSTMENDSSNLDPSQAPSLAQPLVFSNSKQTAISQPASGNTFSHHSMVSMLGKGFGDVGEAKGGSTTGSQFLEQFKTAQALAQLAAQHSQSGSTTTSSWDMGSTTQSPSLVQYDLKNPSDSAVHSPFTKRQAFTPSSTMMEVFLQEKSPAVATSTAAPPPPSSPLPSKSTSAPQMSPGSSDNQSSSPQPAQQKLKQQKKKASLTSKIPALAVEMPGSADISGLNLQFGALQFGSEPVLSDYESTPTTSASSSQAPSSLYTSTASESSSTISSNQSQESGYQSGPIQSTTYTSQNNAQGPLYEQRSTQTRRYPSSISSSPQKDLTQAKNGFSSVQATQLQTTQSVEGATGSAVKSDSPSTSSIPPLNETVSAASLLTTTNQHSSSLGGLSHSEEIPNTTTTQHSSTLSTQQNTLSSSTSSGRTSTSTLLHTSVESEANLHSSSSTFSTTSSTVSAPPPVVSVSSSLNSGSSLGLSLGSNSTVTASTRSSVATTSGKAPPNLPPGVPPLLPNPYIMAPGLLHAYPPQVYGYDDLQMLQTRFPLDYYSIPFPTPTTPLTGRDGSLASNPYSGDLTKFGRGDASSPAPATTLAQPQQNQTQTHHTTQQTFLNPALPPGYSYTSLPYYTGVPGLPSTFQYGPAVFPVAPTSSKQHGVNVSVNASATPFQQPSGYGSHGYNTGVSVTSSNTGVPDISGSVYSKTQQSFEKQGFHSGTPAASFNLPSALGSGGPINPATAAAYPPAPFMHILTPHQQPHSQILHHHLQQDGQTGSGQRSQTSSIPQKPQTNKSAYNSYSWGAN
Chain of UniProt P43897 (P43897 whole entry, looked up): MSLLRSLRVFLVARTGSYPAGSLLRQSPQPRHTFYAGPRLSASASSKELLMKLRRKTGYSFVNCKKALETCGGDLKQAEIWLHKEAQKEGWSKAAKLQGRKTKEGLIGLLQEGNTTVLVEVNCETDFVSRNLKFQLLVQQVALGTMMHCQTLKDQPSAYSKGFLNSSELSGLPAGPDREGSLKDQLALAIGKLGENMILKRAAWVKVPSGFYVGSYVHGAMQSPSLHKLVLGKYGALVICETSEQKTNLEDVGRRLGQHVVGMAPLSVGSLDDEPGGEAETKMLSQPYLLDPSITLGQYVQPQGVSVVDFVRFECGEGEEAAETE
Chain of UniProt Q9UEU0 (Q9UEU0 whole entry, looked up): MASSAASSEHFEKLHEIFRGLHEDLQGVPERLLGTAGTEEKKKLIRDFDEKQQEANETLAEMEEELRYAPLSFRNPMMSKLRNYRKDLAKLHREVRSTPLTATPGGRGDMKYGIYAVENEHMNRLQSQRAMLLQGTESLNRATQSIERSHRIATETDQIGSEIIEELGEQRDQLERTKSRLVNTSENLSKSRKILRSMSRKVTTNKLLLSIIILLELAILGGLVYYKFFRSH

log2 fold change, inactive:
TMEM8A (UniProt Q9HCN3) 0.019
UBAP2L isoform 1 (UniProt Q14157) -0.056
UBE4A isoform 2 (UniProt Q14139) 0.015
XPNPEP1 isoform 3 (UniProt Q9NQW7) -0.028
UTP14A (UniProt Q9BVJ6) -0.118
VAMP7 (UniProt P51809) 0.023
WDR4 (UniProt P57081) -0.003
TOP2A isoform 4 (UniProt P11388) -0.11
UBA1 (UniProt P22314) 0.062
WDHD1 (UniProt O75717) -0.021
WDR61 (UniProt Q9GZS3) -0.075
VTI1A (UniProt Q96AJ9) -0.005
VPS8 (UniProt Q8N3P4) 0.035
USO1 isoform 2 (UniProt O60763) 0.032
TSFM (UniProt P43897) 0.039
TMEM9 (UniProt Q9P0T7) -0.037
UBAP1 isoform 4 (UniProt Q9NZ09) 0.009
VPS50 (UniProt Q96JG6) 0.038
UNC119B (UniProt A6NIH7) 0.173
XPO6 (UniProt Q96QU8) 0.027
TUBA4A (UniProt P68366) -0.009
TRMT10C (UniProt Q7L0Y3) 0.012
TMEM120A (UniProt Q9BXJ8) -0.09
UBXN10 (UniProt Q96LJ8) -0.098
TNPO1 (UniProt Q92973) -0.079
UFL1 (UniProt O94874) 0.083
VTI1B (UniProt Q9UEU0) 0.027
VKORC1 (UniProt Q9BQB6) -0.013
VPS52 (UniProt Q8N1B4) 0.091
UBE3D (UniProt Q7Z6J8) 0.037
VPS33B (UniProt Q9H267) 0.099
USP48 isoform 8 (UniProt Q86UV5) -0.073
UBE2S (UniProt Q16763) 0.04
TMTC3 (UniProt Q6ZXV5) 0.015

From the supplement of paper PMC10849652
